Laboratory results: PubChem BioAssay AID720536 (National Center for Advancing Translational Sciences (NCATS), 2013)
In all, about 1,600 compounds went through this assay and about 650 (41%) were called active. Roughly 39% stayed inconclusive and do not appear here. Calls come from the whole dose curve; as a rule, active = well fitted inhibition curve with a large enough effect; inconclusive = small, poorly fitted or top-dose-only effect; inactive = no such curve, though single readings can be large or run the other way. The set was probably picked from earlier hits. Many of the other results were omitted from the sample, so actives are more common in it than they were.

experiment: qHTS for Inhibitors of TGF-b: CCL64 Cells Orthogonal Assay for Cherry Picks; details: CCL64 CAGA-GFP reporter, TGF-b stimulated, GFP fluorescence, 18 h; series mostly up to 46.1 µM; activity, negative = inhibition: at the top concentration; note: nearly all actives have a fitted effect of over 65% in size
Excerpt: TGF-b is a main component in the TGF-b signaling pathway which plays diverse roles in cellular and development pathways. TGF-b is the mediated by the transcription factors Smads. Although the Smad-dependent pathway is the primary canonical TGF-b signaling node, TGF-b1 can also activate alternative signaling pathways, including those involving MAPK (ERK, JNK and p38). This interaction may mediate or enhance Smad-dependent responses, or can exert Smad-independent effects. The complexity of this signaling cascade allows the TGF-b superfamily to perform unique, overlapping or redundant functions. We believe that targeting the TGF-beta pathway at the Smad-transcription factor level may eliminate the consequences of disrupting the entire pathway and offer specificity without affecting other signaling pathways. Smad3 is the primary transducer of TGF-b's signals and Smad3 regulates many functions attributed to TGF-b signaling. We hypothesize that Smad3 inhibitors will selectively eliminate Smad3-specific TGF-beta signals without undesired off-target effects. We aim to identify Smad3-small molecule antagonists using a quantitative high throughput screening (qHTS) approach. A high-throughput assay was developed to screen the NIH Molecular Libraries Small Molecule Repository (MLSMR). This is a cell based assay, where TGF-b is tagged with GFP. This orthogonal assay was run using CCL64 cells (as opposed to HepG2); activity was desired in this assay as this indicated the hits identified from the screen are not a cell-based artifact. MH087449NIH Chemical Genomics Center [NCGC] NIH Molecular Libraries Probe Centers Network [MLPCN] MLPCN Grant: MH087449 Assay Submitter (PI): Sushil Rane, National Institute of Diabetes and Kidney Diseases
Suspensions of trypsinized CCL64 CAGA-GFP cells were dispensed into white, tissue culture-treated, solid 1536-well plates at 5uL/well (1000 cells/well final concentration) in DMEM medium supplemented with 1% FBS. Plates were incubated at 37 degrees C for 2 hours, after which 23 nL of compounds or DMSO were delivered to each well using a pin tool. One uL of recombinant TGF-beta in DMEM (1% FBS) was then dispensed (500 pg/mL final concentration), and plates were incubated at 37 degrees C for 18 hours. The plates were measured on an Acumen eX3 Explorer plate reader for GFP fluorescence (ex488/em500-530). GFP values were calculated by determining the mean GFP fluorescence of individual cells, and compiling these values for each well to determine a total well GFP signal. The %Activity was determined from the corrected fluorescence values. A titration of the known TGF-B inhibitor SB431542 was included to monitor plate performance, while unstimulated […] (-TGF-B) control wells were used to normalize %Activity of identified inhibitors; unstimulated wells corresponded to 100%Activity (full inhibition), while stimulated cell controls (+DMSO) were used to normalize 0%Activity (no inhibition). Concentration-response curves were fitted to the signals arising from the resulting fluorescence. The concentration-effect curves were then classified based on curve quality (r2), response magnitude and degree of measured activity, and compounds were subsequently categorized based on their curve class.
Potency is the fitted concentration of half-maximal effect.

Compound | Potency | activity, negative = inhibition
O=c1c2ccccc2nc(/C=C/c2ccc(F)cc2)n1-c1ccccc1O | 18.4 µM (active) | 
CC[C@H]1CN2CCc3cc(OC)c(OC)cc3[C@@H]2C[C@@H]1C[C@H]1NCCc2cc(OC)c(OC)cc21 | 0.116 µM (active) | 
O=Cc1cn(Cc2ccc(F)cc2Cl)c2ccccc12 |  | 1.08% (inactive)
COC(=O)C1=C(c2cc3ccccc3o2)C[C@@H]2CC[C@H]1N2C(=O)NC1CCCCC1 | 14.6 µM (active) | 
CCC(C)(O)C(=O)OC1C(=O)OC2CC3C(C)=CC(=O)C(O)C3(C)C3C4(O)OCC23C1C(C)C4O (stereo not given) | 0.231 µM (active) | 
